Compound activity from PubChem BioAssay.
Most compounds without a hit are left out; they make up all but 3.5% or so of the library.
TEAD-YAP inh = TEAD-YAP interaction inhibition; HEK-TIYL cells, TEAD-Gal4/YAP UAS-luciferase luminescence; inhibition, % at 9.12 µM; 640,000 tested, 1.4% active; AID 1259422; in the data active = inhibition above about 32%
GPR151 activ = activators of human GPR151; PathHunter beta-arrestin GPR151 cells, luminescence; AID 1508602; 650,000 tested, 1% active; activation, % at 11.2 µM; Q8TDV0; in the data active = activation above about 4.9%
Target sequence (Q8TDV0 whole entry, looked up): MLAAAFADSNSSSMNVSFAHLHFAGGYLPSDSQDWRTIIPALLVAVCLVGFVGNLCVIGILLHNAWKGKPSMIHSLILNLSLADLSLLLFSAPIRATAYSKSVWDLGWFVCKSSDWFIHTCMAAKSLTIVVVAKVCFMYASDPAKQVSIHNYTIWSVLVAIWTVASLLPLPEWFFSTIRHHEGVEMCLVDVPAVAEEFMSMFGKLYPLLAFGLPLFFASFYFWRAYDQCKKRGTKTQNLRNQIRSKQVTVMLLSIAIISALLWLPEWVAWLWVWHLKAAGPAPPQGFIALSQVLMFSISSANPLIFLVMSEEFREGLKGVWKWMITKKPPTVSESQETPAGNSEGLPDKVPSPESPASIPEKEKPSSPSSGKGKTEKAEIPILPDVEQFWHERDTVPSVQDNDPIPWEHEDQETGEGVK
MITF inh = inhibitors of human MITF | O75030 | AlphaScreen MITF homodimerization, bead proximity signal | inhibition, % at 2.6 µM | 650,000 tested, 0.91% active | AID 1259374; in the data active = inhibition above about 50%
FBW7 activator = activators of human E3 ligase FBW7. Q969H0. AlphaScreen FBW7–phospho-cyclin E peptide binding, activator screen. normalized activity (activation), % at 26.1 µM. 650,000 tested, 0.13% active. AID 1259310; in the data active = normalized activity above about 1.9%;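 note: purified mutant Fbw7 with reduced substrate affinity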
GPR151 confirm = human GPR151 activation, confirmation screen. shares compounds with GPR151 activ. GPR151 PathHunter beta-arrestin cells, luminescence, 90 min; % of EA-reagent control over plate median. activation, % at 11.2 µM. 6,700 tested, under 10 active. AID 1508609;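 active = mean percent activation across replicates above the confirmation screen cutoff of 4.91%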
GPR119 ag = activates human GPR119 in a GPR151 counter-screen. 6,700 tested, 0.3% active. AID 1508611. activation, % at 11.2 µM. shares compounds with GPR151 activ. GPR119 PathHunter beta-arrestin cells, luminescence, 90 min; 0 = compound-well median, 100 = enzyme-acceptor control;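 active = mean percent activation in the counterscreen above 29.09%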;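 note: counterscreen on off-target GPR119 to flag nonselective hits from the GPR151 activator screen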
Hits are given with their value; ! = a repeat was not active.

How did O=S(=O)(c1cccc2cnccc12)N1CCCNCC1 do in these assays?
TEAD-YAP inh: inactive; GPR151 activ: 9.3!; MITF inh: inactive; FBW7 activator: inactive; GPR151 confirm: inactive; GPR119 ag: inactive

Results for CCn1cc(CNC(=O)CC2C(=O)NCCN2Cc2ccc(F)cc2Cl)cn1 (configuration not stated) ?
TEAD-YAP inh: inactive; GPR151 activ: inactive; MITF inh: inactive; FBW7 activator: inactive

How did c1ccc(Oc2ccc(Nc3nc(N4CCc5ccccc5C4)nc4c3ncn4C3CCCCC3)cc2)cc1 do in these assays?
TEAD-YAP inh: inactive; GPR151 activ: inactive; MITF inh: inactive; FBW7 activator: inactive

Results for NS(=O)(=O)c1ccc(CCNC(=O)CSc2nc(NC3CCCCC3)c3ccccc3n2)cc1 ?
TEAD-YAP inh: inactive; GPR151 activ: 5.1; MITF inh: inactive; FBW7 activator: inactive; GPR151 confirm: inactive; GPR119 ag: inactive

Results for COc1cc(Nc2nc(NCCO)c3ncn(-c4ccsc4)c3n2)cc(OC)c1OC ?
TEAD-YAP inh: 36.8; GPR151 activ: 5.6; MITF inh: inactive; FBW7 activator: inactive; GPR151 confirm: inactive; GPR119 ag: inactive

Results for COCCNC(=S)N1CCC(NC(=O)c2ccc(C)cc2)CC1 ?
TEAD-YAP inh: inactive; GPR151 activ: inactive; MITF inh: inactive; FBW7 activator: inactive

How did CCN(CC)Cc1c(C(=O)N/N=C/c2cccc([N+](=O)[O-])c2)nnn1-c1nonc1N do in these assays?
TEAD-YAP inh: inactive; GPR151 activ: 9.9; MITF inh: inactive; FBW7 activator: inactive; GPR151 confirm: inactive; GPR119 ag: inactive

Results for Cc1nn(C)c(Cl)c1CN1CCCC(N2CCC(CO)CC2)C1 (configuration not stated) ?
TEAD-YAP inh: inactive; GPR151 activ: inactive; MITF inh: inactive; FBW7 activator: inactive

What do the screens show for `O=C1NC2=C(C(=O)OC2)C(c2ccc(F)c(F)c2)N1` (configuration not stated)?
TEAD-YAP inh: inactive; GPR151 activ: inactive; MITF inh: inactive; FBW7 activator: inactive

What do the screens show for `CCOC(=O)c1c(NC(=O)CCCCCN2C(=O)c3ccccc3C2=O)sc2c1CCCC2`?
TEAD-YAP inh: inactive; GPR151 activ: inactive; MITF inh: inactive; FBW7 activator: inactive

Results for CC(=O)c1ccc(OCCCC(=O)NNC(=O)c2ccccc2)cc1 ?
TEAD-YAP inh: inactive; GPR151 activ: inactive; MITF inh: inactive; FBW7 activator: inactive

How did COc1ccnc(Cn2nc3c4c(C)c(C)sc4nc(C(C)C)n3c2=O)c1OC do in these assays?
TEAD-YAP inh: inactive; GPR151 activ: inactive; MITF inh: inactive; FBW7 activator: inactive

How did Cc1c(-c2ccccc2)c(=O)oc2cc(OCC#N)ccc12 do in these assays?
TEAD-YAP inh: inactive; GPR151 activ: 6.5; MITF inh: inactive; FBW7 activator: inactive; GPR151 confirm: inactive; GPR119 ag: inactive

Results for COc1cc(Br)c(C2C(C#N)=C(N)Oc3cc4c(cc32)OCO4)cc1OC (configuration not stated) ?
TEAD-YAP inh: inactive; GPR151 activ: 9.1; MITF inh: inactive; FBW7 activator: inactive; GPR151 confirm: inactive; GPR119 ag: inactive

What do the screens show for `O=C(O)CCC/C=C/C[C@@H]1[C@@H](/C=C/[C@@H](O)COc2cccc(C(F)(F)F)c2)[C@H](O)C[C@@H]1O`?
GPR151 activ: 5.1; MITF inh: inactive; GPR151 confirm: inactive; GPR119 ag: inactive

What do the screens show for `NC(=O)C1CCN(Cc2cccc(Cl)c2)CC1`?
TEAD-YAP inh: inactive; GPR151 activ: 5.1; MITF inh: inactive; FBW7 activator: inactive; GPR151 confirm: inactive; GPR119 ag: inactive

What do the screens show for `Cc1c(-c2ccccc2)sc2nc[nH]c(=O)c12`?
TEAD-YAP inh: inactive; GPR151 activ: 12.5; MITF inh: inactive; FBW7 activator: inactive; GPR151 confirm: inactive; GPR119 ag: inactive

Results for CCCCC(Sc1nc2ccccc2c2nc(-c3ccccc3OC)nn12)C(=O)OCC (configuration not stated) ?
TEAD-YAP inh: inactive; GPR151 activ: 5.4; MITF inh: inactive; FBW7 activator: inactive; GPR151 confirm: inactive; GPR119 ag: inactive

How did CC(C)(C)C(=O)N1CCc2nc3ccccn3c(=O)c2C1 do in these assays?
TEAD-YAP inh: inactive; GPR151 activ: 6.8; MITF inh: inactive; FBW7 activator: inactive; GPR151 confirm: inactive; GPR119 ag: inactive
